Drawing on PubChem BioAssay (NCATS), this text covers Potency for 21 compounds.

Results filed as inconclusive are left out. Calls of active or inactive are those of the source. The call rests on the fitted dose curve; in most records, active means well fitted cell-killing curve with a large enough effect; inconclusive means small, poorly fitted or top-dose-only effect, or effect the other way; inactive means no such curve, though single readings can be large or run the other way.

A short description of assay [1]: Quantitative High-Throughput drug screen in 47 multiple myeloma cell lines against the NCATS MIPE library collection: XG6_PLB cell viability assay (AID 1919865). Further: nearly all actives have a fitted effect of over 40% in size. Summed up: (§1)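 Cells were exposed to library compounds for 48 hours, after which ATP was measured by CellTiter-Glo. Signal was taken as median relative luminescence units.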
A short description of assay [2]: Quantitative High-Throughput drug screen in 47 multiple myeloma cell lines against the NCATS MIPE library collection: VP6_DJ cell viability assay (AID 1919867). Further: nearly all actives have a fitted effect of over 40% in size. An outline of the steps: as §1
Assay [3] in a line: Quantitative High-Throughput drug screen in 47 multiple myeloma cell lines against the NCATS MIPE library collection: PCM6_Riken cell viability assay (AID 1919870). Further: nearly all actives have a fitted effect of over 30% in size. An outline of the steps:
as §1

Assay [4] in a line: Quantitative High-Throughput drug screen in 47 multiple myeloma cell lines against the NCATS MIPE library collection: RPMI8226_ATCC cell viability assay (AID 1919871). Further: nearly all actives have a fitted effect of over 30% in size. Summed up:
as §1

The nature of assay [5]: Quantitative High-Throughput drug screen in 47 multiple myeloma cell lines against the NCATS MIPE library collection: KMS11_JCRBsus cell viability assay (AID 1919873). Further: nearly all actives have a fitted effect of over 50% in size. Summed up:
as §1

Assay [6] in a line: Quantitative High-Throughput drug screen in 47 multiple myeloma cell lines against the NCATS MIPE library collection: KMS28BM_JCRB cell viability assay (AID 1919874). Further: nearly all actives have a fitted effect of over 35% in size. Summed up: as §1
Assay [7] is described as follows: Quantitative High-Throughput drug screen in 47 multiple myeloma cell lines against the NCATS MIPE library collection: XG1_PLB cell viability assay (AID 1919866). Further: nearly all actives have a fitted effect of over 35% in size. Summed up:
as §1

Assay [8] is described as follows: Quantitative High-Throughput drug screen in 47 multiple myeloma cell lines against the NCATS MIPE library collection: PE2_PLB cell viability assay (AID 1919869). Further: nearly all actives have a fitted effect of over 35% in size. Summed up: as §1
Assay [9] is described as follows: Quantitative High-Throughput drug screen in 47 multiple myeloma cell lines against the NCATS MIPE library collection: OPM2_DSMZ cell viability assay (AID 1919872). Further: nearly all actives have a fitted effect of over 30% in size. Summed up: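 Primary qHTS used for cherry-picking: cells at 500/well, library compounds for 48 h (37C, 5% CO2), luminescent ATP assay.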
The nature of assay [10]: Quantitative High-Throughput drug screen in 47 multiple myeloma cell lines against the NCATS MIPE library collection: UTMC2_PLB cell viability assay (AID 1919868). Further: nearly all actives have a fitted effect of over 55% in size. The conditions noted are these: CellTiter-Glo ATP luminescence, 48 h; viability (% of DMSO control): at 45.8 µM (top of the series). An outline of the steps: as §1
(In general: In ATP-based viability assays light output follows the ATP content of the culture.)
Potency means the concentration at half of the fitted maximal effect.

For `CC(=O)Oc1cc2c(s1)CCN(C(C(=O)C1CC1)c1ccccc1F)C2` (stereo not drawn), the Potency is 2.64 µM (active) in assay [1], 1.32 µM (active) in assay [2] and 1.48 µM (active) in assay [3].
On to `CC#CCn1c(N2CCC[C@@H](N)C2)nc2c1c(=O)n(Cc1nc(C)c3ccccc3n1)c(=O)n2C`, for which the Potency result in assay [1], in assay [3], in [4], in assay [5] and in assay [6] was “inactive” throughout.
For the compound `CNC(=O)c1ccc2cc(C3(O)CCn4cncc43)ccc2c1` (stereo not drawn), the Potency result in [7], in assay [2], in assay [8], in assay [3], in assay [4] and in assay [9] was “inactive” in each case. The Potency entry in [5] and in [6] was “inactive” each time.
In the case of `Cc1cc(OCCCc2c(C(=O)O)n(Cc3cccnc3)c3c(-c4c(COc5ccc(N6CCN([S+](C)(=O)[O-])CC6)cc5)nn(C)c4C)cccc23)cc(C)c1Cl`, the Potency in assay [1] is 20.9 µM (active); in [8], 18.7 µM (active); in assay [3], 20.9 µM (active); in assay [9], 10.5 µM (active); in assay [5], 23.5 µM (active); in [6], 23.5 µM (active).
Turning to `O=C(O)C(O)Cc1ccc(O)c(O)c1` (stereo not drawn), the Potency entry in [1] is “inactive”. The Potency was 16.6 µM (active) in assay [8], 26.4 µM (active) in assay [4] and 11.8 µM (active) in assay [9].
Turning to `COc1cc(N2CCC(N3CCN(C)CC3)CC2)ccc1Nc1ncnc(Nc2ccccc2S(=O)(=O)C(C)C)n1`, the Potency in [1] was 7.43 µM (active); in assay [3], 16.6 µM (active).
Turning to `CC(C)(C)Cn1c(N)nc2ccc(-c3[nH]c(C(C)(C)C)nc3-c3ccc(F)cc3)nc21`, the Potency in assay [1] is 14.8 µM (active); in assay [8] it was 20.9 µM (active). Also, the Potency result in [5] is “inactive”.
Regarding `NC(=O)c1cccc2[nH]c(-c3ccc([C@H]4CCCN4)cc3F)nc12`, the Potency was 8.33 µM (active) in assay [7], 14.8 µM (active) in assay [2] and 16.6 µM (active) in assay [8]. The Potency entry in [10], in [4], in assay [9], in [5] and in assay [6] was “inactive” throughout.
Regarding `O=C1NC(=O)C(=Cc2ccc(-c3ccc(F)cc3)o2)S1`, the Potency was 18.7 µM (active) in assay [1], 14.8 µM (active) in assay [2], 8.33 µM (active) in [8] and 7.43 µM (active) in assay [3]. For the same compound, the Potency entry in assay [9], in [5] and in assay [6] was “inactive” throughout.
On to `NC(=O)c1cccc(-c2cc(Nc3ccc(OC(F)(F)F)cc3)ncn2)c1`, for which the Potency in [1] is 16.6 µM (active); in assay [2], 14.8 µM (active); in [8], 18.7 µM (active); in assay [9], 16.6 µM (active); in assay [5] it was 29.6 µM (active). Also, in assay [4], the Potency entry is “inactive”.
For `O=C1NC(=O)C(=Cc2ccc3nccnc3c2)S1`, the Potency was 6.45 µM (active) in assay [7], 4.57 µM (active) in [2], 3.63 µM (active) in assay [10] and 7.24 µM (active) in assay [6]. Moreover, in assay [9], the Potency entry is “inactive”.
For `O=C(CCN1CCN(C(=O)OCc2cc(Cl)cc(Cl)c2)CC1)c1ccc2[nH]c(=O)oc2c1`, the Potency result in [1], in assay [2], in assay [8], in [3], in [4] and in assay [5] was “inactive” in each case. Further, the Potency entry in [6] was “inactive”.
With `CCn1c(C(=O)N(C2CC2)C2CC2)cc2c3c(ncn3C)c(Nc3cc(C)n(C)n3)nc21`, the Potency was 13.2 µM (active) in assay [1], 29.6 µM (active) in assay [2] and 16.6 µM (active) in [8]. Besides, the Potency entry in assay [6] is “inactive”.
As for `Nc1nc(F)nc2c1ncn2[C@@H]1O[C@H](COP(=O)(O)O)[C@@H](O)[C@H]1O`, the Potency in [7] is 29.6 µM (active). Moreover, the Potency result in [2], in assay [8], in assay [3], in [4], in assay [9] and in [5] was “inactive” throughout.
Take `CC(=O)O[C@]1(C(C)=O)CC[C@@H]2[C@@H]3C[C@H](C)C4=CC(=O)CC[C@]4(C)[C@H]3CC[C@@]21C`: the Potency was 23.5 µM (active) in assay [1], 14.8 µM (active) in [2] and 20.9 µM (active) in assay [5]. Also, the Potency entry in [10] is “inactive”.
For the compound `O=C1NC(=O)C(=Cc2ccc3c(c2)OC(F)(F)O3)S1`, the Potency in assay [1] is 1.66 µM (active); in [2], 14.8 µM (active); in assay [8] it was 20.9 µM (active); in assay [3], 4.18 µM (active). Further, the Potency entry in assay [9], in assay [5] and in assay [6] was “inactive” throughout.
For `O=C(Nc1ccccc1Br)N[C@@H]1CCN(c2ccc(C(F)(F)F)cn2)C1`, the Potency in [1] was 23.5 µM (active); in assay [2], 18.7 µM (active); in assay [8] it was 18.7 µM (active); in assay [6], 20.9 µM (active). For the same compound, the Potency result in assay [9] was “inactive”.
`O=C(NOCC(O)CO)c1cc(Br)c(F)c(F)c1Nc1ccc(I)cc1F` (stereo not drawn): the Potency in assay [1] was 2.35 µM (active). Also, the Potency result in assay [4] and in assay [9] was “inactive” each time.
Turning to `Oc1ccc(C2=Cc3ccc(O)cc3OC2)cc1`, the Potency is 1.32 µM (active) in assay [1], 9.35 µM (active) in assay [8] and 5.9 µM (active) in [4].
Take `CC(C)(C)OC(=O)N[C@H]1CCCCCC=C[C@@H]2C[C@@]2(C(=O)NS(=O)(=O)C2CC2)NC(=O)[C@@H]2C[C@@H](OC(=O)N3Cc4cccc(F)c4C3)CN2C1=O`: the Potency entry in [1], in assay [8], in assay [4], in assay [9], in assay [5] and in assay [6] was “inactive” each time.
For the compound `CO[C@@H](C(=O)N1Cc2[nH]nc(NC(=O)c3ccc(N4CCN(C)CC4)cc3)c2C1)c1ccccc1`, the Potency was 20.9 µM (active) in assay [1]; 0.0332 µM (active) in [10]; 20.9 µM (active) in [8]; 26.4 µM (active) in assay [3]; 1.66 µM (active) in assay [6].
